What was measured:
Format in all cases: functional
[1] = test system: Plasmodium falciparum; assay: GSK_TCMDC: Inhibition of Plasmodium falciparum 3D7 in whole red blood cells, using parasite LDH activity as an index of growth. Test compounds present at 2uM
[2] = test system: Plasmodium falciparum; assay: GSK_TCMDC: Inhibition of Plasmodium falciparum Dd2 in whole red blood cells, using parasite LDH activity as an index of growth. Test compounds present at 2uM
[3] = test system: HepG2; assay: GSK_TCMDC: Percent inhibition of human HepG2 cell line. Test compounds present at 10uM.

Structure (SMILES): Cc1cc2ccccc2c(CON2C(=N)N=C(N)NC2(C)C)c1C.Cl
- Inhibition [1]: 93%
- Inhibition [2]: 31%
- Inhibition [3]: 65%

Structure (SMILES): Cc1[nH]c(C)c(-c2ccc(CCc3ccc(N)cc3)cc2)c(=O)c1Cl
- Inhibition [1]: 97%
- Inhibition [2]: 97%
- Inhibition [3]: 2%

Structure (SMILES): Cc1cc(N[C@@H](CC(C)C)C(=O)NC2CCCC2)nc(NCC2CCCCC2)n1.O=C(O)C(F)(F)F
- Inhibition [1]: 100%
- Inhibition [2]: 88%
- Inhibition [3]: 8%

Structure (SMILES): O=C(NC1CCN(CC2(c3ccccc3)CCCC2)CC1)c1n[nH]cc1Cl
- Inhibition [1]: 83%
- Inhibition [2]: 87%
- Inhibition [3]: 0%

Structure (SMILES): Cl.N=C(N)c1ccc(C=CC(=O)NCC(O)CNC(=O)C=Cc2ccc(C(=N)N)cc2)cc1 (stereo not given)
- Inhibition [1]: 90%
- Inhibition [2]: 80%
- Inhibition [3]: 0%

Structure (SMILES): N=C(N)NC(=O)Nc1ccc(Cl)c(Cl)c1
- Inhibition [1]: 95%
- Inhibition [2]: 13%
- Inhibition [3]: 29%

Structure (SMILES): Clc1ccc(Nc2nc(NCc3ccccc3)nc(N/N=C/c3ccccn3)n2)cc1
- Inhibition [1]: 99%
- Inhibition [2]: 91%
- Inhibition [3]: 41%

Structure (SMILES): Br.CC1(C)NC(N)=NC(=N)N1OCCSCCON1C(=N)N=C(N)NC1(C)C
- Inhibition [1]: 95%
- Inhibition [2]: 81%
- Inhibition [3]: 34%

Structure (SMILES): COc1cccc(-c2nc3c(N4CCN(c5ccncc5)CC4)cccc3n2CC2CCCCCN2)n1.O=C(O)C(F)(F)F (stereo not given)
- Inhibition [1]: 91%
- Inhibition [2]: 31%
- Inhibition [3]: 12%

Structure (SMILES): CCc1nc2c(cnn2CC)c(NC2CCOCC2)c1CNC(=O)N1CCOCC1
- Inhibition [1]: 98%
- Inhibition [2]: 48%
- Inhibition [3]: 0%

Structure (SMILES): CS(=O)(=O)c1cccc(-c2cnc(N)c3cc(-c4ccc5c(c4)OCO5)ccc23)c1.O=CO
- Inhibition [1]: 91%
- Inhibition [2]: 23%
- Inhibition [3]: 37%

Structure (SMILES): CS(=O)(=O)c1ccc(-c2cncc(Cl)n2)cc1
- Inhibition [1]: 100%
- Inhibition [2]: 95%
- Inhibition [3]: 8%

Structure (SMILES): O=C(CCc1cccnc1)Nc1ccc(-c2cccc(-c3nc4cc(F)ccc4[nH]3)c2)cc1
- Inhibition [1]: 86%
- Inhibition [2]: 9%
- Inhibition [3]: 67%

Structure (SMILES): Cl.c1ccc2c(NCCCCCCCCCNc3ccnc4ccccc34)ccnc2c1
- Inhibition [1]: 100%
- Inhibition [2]: 100%
- Inhibition [3]: 57%

Structure (SMILES): CSc1cccc(Nc2nc3ccc(S(=O)(=O)NC(C)C(C)C)cc3n2[C@H](C)C(C)(C)C)c1 (stereo not given in full)
- Inhibition [1]: 97%
- Inhibition [2]: 98%
- Inhibition [3]: 0%

— ChEMBL document CHEMBL1157539, “Thousands of chemical starting points for antimalarial lead identification” (Nature, 2010)
